The structures appear in SMILES notation. Out of some 310,000 compounds screened, about 11,000 (3.5%) were called active. Inconclusive results (about 4%) are left out. Shown is part of a subset that was picked to be rich in actives. A number with no mark means an inactive call. Calls come from the whole dose curve; as a rule, active = well fitted inhibition curve with a large enough effect; inconclusive = small, poorly fitted or top-dose-only effect, or another doubt; inactive = no such curve, though single readings can be large or run the other way.
Potency is the fitted concentration of half-maximal effect.

The experiment deals with 4'-phosphopantetheinyl transferase ffp (Bacillus subtilis) (UniProt Q9F4F7). In words: qHTS Assay for Inhibitors of Bacillus subtilis Sfp phosphopantetheinyl transferase (PPTase).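 For largest response in the series, negative = inhibition: 0% = enzyme reaction without inhibitor and -100% = no enzyme wells.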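 Note: the enzyme is Sfp with the accession as filed and its product quenches rhodamine fluorescence.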 Particulars: Biochemical Sfp PPTase activity. The essentials: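 Sfp 15 nM + cpd, 15 min RT; start w/ rhodamine-CoA 5 uM, BHQ-2-YbbR 12.5 uM (final); 50 mM Hepes pH 7.6, 10 mM MgCl2, 0.01% NP-40, 0.01% BSA; read 525/598 nm at 0 and 30 min.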
Turning to `COC(=O)c1ccc(OC(=O)c2cnccn2)cc1`, the largest response in the series, negative = inhibition was -8.15%.
As for `Nc1ccccc1SC(C[N+](=O)[O-])c1ccccc1` (stereo not drawn), the Potency is 7.94 µM (active).
Regarding `O=c1oc2ccccc2cc1-c1cn(-c2ccccc2)c(=S)[nH]1`, the Potency is 35.5 µM (active).
With `C=CC1=C2C=C(C3CC3)N(C(CO)CO)C=C2C(=O)C(C)(OC(=O)c2ccco2)C1=O` (stereo not drawn), the largest response in the series, negative = inhibition was 11.3%.
Take `COc1cccc(-n2c(=S)sc3c(=O)n(-c4ccccc4OC)c(SCC4OCCO4)nc32)c1`: the largest response in the series, negative = inhibition was -1.29%.
As for `O=C(O)C1CC=CC2CCN(C3CCCCC3)C(=O)C21` (stereo not drawn), the largest response in the series, negative = inhibition is 40%.
For the molecule `NC(N)=N/N=C/c1ccc(OCc2ccc(Cl)cc2Cl)cc1`, the Potency is 31.6 µM (active).
On to `O=C(O)c1ccc(NC(=O)c2ccc(COc3ccc(Cl)cc3)o2)cc1`, for which the largest response in the series, negative = inhibition is 9.95%.
As for `O=C(CSc1nnc(-c2ccco2)n1CC1CCCO1)c1ccccc1` (stereo not drawn), the Potency was 50.1 µM (active).
As to `O=C(Nc1ccccc1Cl)Nn1cnnc1`, the largest response in the series, negative = inhibition is 10.7%.
Take `COC(CNC(=O)c1ccc2c(c1)ncn2-c1cc(C)cc(C)c1)OC`: the largest response in the series, negative = inhibition was 8.91%.
Regarding `CSc1ncccc1C(=O)Nc1ccc(C)cn1`, the largest response in the series, negative = inhibition was 10.7%.
Take `CC1(C)Cc2ccccc2-c2[nH]c(=S)[nH]c(=O)c21`: the largest response in the series, negative = inhibition is 2.54%.
Regarding `CCOc1cccc(/C=N/N2C(=O)CSC2=S)c1O`, the Potency is 10 µM (active).
For the molecule `CCCc1cc(-c2n[nH]c(=S)n2CC)c2ccccc2n1`, the largest response in the series, negative = inhibition is -1.53%.
In the case of `NC(=O)c1c(NC(=O)c2ccccc2)sc2c1CCCC2`, the largest response in the series, negative = inhibition is 4.07%.
Take `C=CCc1ccccc1OCC(=O)N/N=C/c1ccccc1OCC`: the largest response in the series, negative = inhibition was -17.8%.
The same measure, in the same setting: the value for `CCCCOc1ccc(C(C)(O)CCN2CCOCC2)cc1` (stereo not drawn) was 6.22%.
The same measure, in the same setting: the value for `Cc1ccc(S(=O)(=O)N/N=C\c2cc3c(cc2[N+](=O)[O-])OCO3)cc1` was -17.6%.
Same read-out and setting: next, `CCOc1ccc(N(CC(=O)NCC2CCCO2)S(=O)(=O)c2ccc(C)cc2)cc1` (stereo not drawn): 9.58%; `Cc1cnc(NC(=O)c2ccc(Cl)nc2)s1`: 3.16%.
In the case of `COc1ccc(OC)c(CCNC(=O)c2nn(C)c3c2CS(=O)(=O)c2ccccc2-3)c1`, the largest response in the series, negative = inhibition was 15.7%.
As for `COc1ccccc1Cc1nc(-c2ccc(C)cc2)no1`, the largest response in the series, negative = inhibition is -1.19%.
Regarding `CCc1ccc(OCC(O)CN2CCN(CCO)CC2)cc1` (stereo not drawn), the largest response in the series, negative = inhibition is 5.76%.
Consider `O=C(NC(Cc1ccccc1)C(=O)O)/C(=C\c1ccccc1)NC(=O)c1ccco1` (stereo not drawn), for which the largest response in the series, negative = inhibition is 16.2%.
Turning to `O=C(Nc1ccncc1)Nc1ccc(F)cc1`, the largest response in the series, negative = inhibition was 14.5%.
`O=C(Cc1c(Cl)cccc1Cl)NC1CC1`: the largest response in the series, negative = inhibition was 11.4%.
In the case of `CSc1cccc(NC(=O)CN2C(=O)COc3ccc(S(=O)(=O)N4CCOCC4)cc32)c1`, the largest response in the series, negative = inhibition is 10.2%.
For `O=C(NC(Cc1c[nH]c2ccccc12)C(=O)O)/C(=C/c1ccco1)NC(=O)c1ccccc1` (stereo not drawn), the Potency was 44.7 µM (active).
`CCC(c1nnnn1Cc1ccco1)N(CCc1ccccc1)Cc1cc2cccc(C)c2[nH]c1=O` (stereo not drawn): the Potency was 25.1 µM (active).
On to `Cc1cccc2c1-c1sc(C(=O)NCCCN3CCc4ccccc4C3)cc1CO2`, for which the Potency was 44.7 µM (active).
Take `O=C(N/N=C\c1cc(Br)c(Br)o1)C1COc2ccccc2O1` (stereo not drawn): the Potency was 39.8 µM (active).
For the molecule `COc1ccc(C(=O)NC2CC(C)(C)NC(C)(C)C2)cc1OC`, the largest response in the series, negative = inhibition was 0.887%.
As to `O=C(Nc1nc(-c2ccncc2)cs1)C1COc2ccccc2O1` (stereo not drawn), the Potency was 8.91 µM (active).
Still for that read-out and setting: next, `CC1=C(C)CC2C(=O)N(c3cccc4ccccc34)C(=O)C2C1` (stereo not drawn): 39.8 µM (active).
As for `O=C(NCc1ccc(Cl)cc1)NCc1ccc(Cl)cc1`, the largest response in the series, negative = inhibition is -3.32%.
Regarding `Cc1ccc(NC(=O)c2cc(-c3ccccc3O)n[nH]2)cc1C`, the largest response in the series, negative = inhibition is 13.9%.
Take `COc1ccc(-n2ncc3c2CC(C)(C)CC3NC(=O)CCc2c(C)nn(C)c2C)cc1` (stereo not drawn): the largest response in the series, negative = inhibition is 11.2%.
For `Cc1cccc(C)c1NC(=O)COC(=O)c1ccccc1O`, the largest response in the series, negative = inhibition is -13%.
The same measure, in the same setting: the value for `CCCCNc1nc(C)nc2c1nc(-c1ccccc1)n2CCCCN(CC)CC` was 23.3%; that for `CCC(c1nnnn1Cc1ccccc1)N(Cc1cc2cc(OC)ccc2[nH]c1=O)CC1CCCO1` (stereo not drawn) was -86%; that for `COc1cc(Cl)ccc1OCc1cc(C(=O)N2CC[C@@H]3CCCC[C@H]3C2)no1` was -14.4%.
For the molecule `O=C(CNC(=O)c1ccccc1)Oc1ccc([N+](=O)[O-])cc1`, the largest response in the series, negative = inhibition was 7.55%.
Take `O=C(NCCCO)c1cc2c([nH]c3ccccc32)c(-c2ccc(F)cc2)n1`: the largest response in the series, negative = inhibition is -19.4%.
For `Cc1nnc(N/N=C/C2CC=CCC2)[nH]c1=O` (stereo not drawn), the Potency is 79.4 µM (active).
For `CC1C(=O)Nc2ccccc2N1C(=O)c1c(F)cccc1F` (stereo not drawn), the largest response in the series, negative = inhibition is 14.4%.
Consider `Cc1cccc(N2CCN(S(=O)(=O)c3ccc(-c4cc(C)no4)s3)CC2C)c1` (stereo not drawn), for which the largest response in the series, negative = inhibition is 13.1%.
Take `O=C(c1cccc(F)c1)N1CCC2(CC1)CCN(c1ccccc1)CC2`: the largest response in the series, negative = inhibition is 2.37%.
